PubChem BioAssay (NCI)
The panel holds about 83,000 compounds, 20% with a hit somewhere; the sample as a whole holds those more often.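 Cells were grown in 96-well plates and exposed to the test compound at a single concentration for 48 hours; results are reported as percent growth, with values below 10 considered active.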 Unmarked numbers belong to inactive results. Calls of active or inactive are those of the source.

Tested on: HL-60(TB) leukemia
Assay: NCI-60 one-dose screen, 48 h (100 = growth as untreated, 0 = no growth, -100 = all killed)
Conditions: 10 µM unless noted

| SMILES | growth |
| --- | --- |
| CC(C)CCN(CCC(C)C)CC(O)c1cc2c(c3ccccc13)CCCC2 (stereo not given) | 78.6% |
| COc1cccc(-c2nc(-c3ccc(NC(=O)C(C)C)cc3)[nH]c2-c2ccnc(Br)c2)c1 | -23.4% (active) |
| O=S(=O)(Nc1cc(Sc2nc3ccccc3s2)c(O)c2ccccc12)c1ccc2ccccc2c1 | 71.6% |
| Cc1ccc(-c2nc(-c3cn(C)c4ncccc34)cs2)cc1 | 16.2% [100 µM] |
| c1ccc2[nH]c(-c3ccc(Nc4nc(N5CCCC5)nc5[nH]ncc45)cc3)nc2c1 | -32.8% (active) |
| Cc1cccc2c3c(sc12)C(c1ccc(F)cc1)C(C#N)=C(N)O3 (stereo not given) | -21.8% (active) |
| COc1ccc2c(c1)/C(=C\c1c[nH]c3ccc(F)cc13)C(=O)N2 | 88.3% |
| O=C(C1CCC1)N1N=C(c2ccc(-n3ccc(C(F)(F)F)n3)cc2)CC1c1ccc[nH]1 (stereo not given) | 97.8% |
| Cc1nc(Nc2ccc(F)c(Cl)c2)sc1C(=O)O | 11.6% |
| NS(=O)(=O)c1ccc(CCn2c(SCC(=O)N/N=C/c3cc4ccccc4[nH]3)nc3ccccc3c2=O)cc1 | 35.2% |
| COc1ccc(NC(=O)Nc2ccccc2CNc2nc(Nc3ccc(OCCN4CCCC4)cc3)ncc2Cl)cc1 | -43.7% (active) |
| C/C(=N\O)[C@@H]1CC[C@]2(CO)CC[C@]3(C)[C@H](CC[C@@H]4[C@@]5(C)CCCNC(C)(C)[C@@H]5CC[C@]43C)[C@@H]12 | 95.1% |
| CSc1ccc(Cl)c(C(=O)Nc2sccc2C(N)=O)c1 | 91.3% |
| O=C1/C(=C/c2ccccc2)CN(CCC(=O)N2C/C(=C\c3ccccc3)C(=O)/C(=C/c3ccccc3)C2)C/C1=C\c1ccccc1 | 48% |
| CCOS(=O)(=O)c1c(C(C)C)cc(C(C)C)cc1C(C)C | 89% |
| CN(C)c1ccc(C2(Cl)c3ccccc3N(C)c3ccccc32)cc1 | 17.5% |
| COc1cc2ncnc(Nc3ccc(OCc4cccc(F)c4)c(Cl)c3)c2cc1NC(=O)C1CCCC1 | 99% |
| CCOC(=O)c1ccc(NC(=O)Nc2nncs2)cc1 | 5.62% (active) |
| Oc1ccccc1/C=N/N=C\c1ccccc1Cl | 30.9% |
| c1cc(C2CCCCC2)ccc1OCCCCCCN1CCNCC1 | -38.4% (active) |

| SMILES | growth |
| --- | --- |
| O=C(Nn1c(NCC(=O)N2c3ccccc3Sc3ccccc32)nnc1-c1ccc(O)cc1)c1ccccc1 | 98.6% |
| O=C(NN1C(=O)CSC1c1cccc([N+](=O)[O-])c1)c1ccc(NC(=O)c2ccccn2)cc1 (stereo not given) | 67.6% |
| Cc1ccc(N=C=C(c2ccccc2)c2ccccc2)cc1 | 18.6% |
| CC(=O)OCCC/C(=C\c1ccc2ccccc2c1)[N+](=O)[O-] | -61% (active) |
| C=C(C)[C@@H]1CC[C@]2(COCCCNCCCN)CC[C@]3(C)[C@H](CC[C@@H]4[C@@]5(C)CC[C@H](OCCCN)C(C)(C)[C@@H]5CC[C@]43C)[C@@H]12 | 48.2% |
| C/C(=C(\c1ccc(OCCCN(C)C)cc1)c1ccc(OC(=O)Cc2ccccc2)cc1)c1ccc(Cl)cc1 | 78% |
| Cc1cccc[n+]1CCC[n+]1ccccc1C | 86.4% |
| Nc1c(C(=O)O)cc(Cl)cc1[N+](=O)[O-] | 73.7% |
| COc1cccc2cc(N(C)c3nc(C)nc4c3CCC4)ccc12 | -8.85% (active) |
| COc1cc(CN)ccc1O | 73.9% |
| COc1ccc(-n2nc(C)c3c(Nc4ccc(NC(=O)Nc5ccc(Cl)c(C(F)(F)F)c5)cc4)ncnc32)cc1 | -9.54% (active) |
| Fc1cc(-c2nnc3sc(-c4ccc(Cl)cc4)nn23)c(Cl)cc1Cl | 26.9% |
| NC(=O)OCCn1cc(-c2nc(-c3c[nH]c4ncccc34)cs2)c2ccccc21 | 6.14% (active) |
| CCCCCCCCCCCC1N=C(N)N=C(N)N1c1cccc(Br)c1 (stereo not given) | -53% (active) |
| O=C(O)/C=C\C(=O)N1C/C(=C\c2ccccc2Cl)C(=O)/C(=C/c2ccccc2Cl)C1 | -3.51% (active) |
| CC(=O)c1nc2ccccc2n1CC(=O)c1cccc(Cl)c1 | -28.9% (active) |
| O=C1c2c(c3c4ccccc4n(CCCCCCN4CCOCC4)c3c3[nH]c4ccccc4c23)C(=O)N1O | 77.7% |
| CCOC(=O)C1=C(c2ccccc2)N=C2SC=C(c3ccc(Cl)cc3)N2C1c1ccc(Br)cc1 (stereo not given) | 55.2% |
| O=C(Nc1ccc(Cl)cc1)c1cc2cc(F)ccc2cc1O | -4.75% (active) |
| CN(C)CCCC1(c2ccc(F)cc2)OCc2cc(-c3csc4ccccc34)ccc21 (stereo not given) | -52.1% (active) |
